Shown are actives, neighbours in structure and some others; about 3.5% of the full set was active somewhere.
MITF inh – human MITF inhibition, primary screen; inhibition, % at 2.6 µM; hit rate 0.91% among 650,000; O75030; AlphaScreen MITF homodimerization, bead proximity signal; in the data active = inhibition above about 50%;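 note: 0% = vehicle wells with protein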
Target sequence (O75030 whole entry, looked up): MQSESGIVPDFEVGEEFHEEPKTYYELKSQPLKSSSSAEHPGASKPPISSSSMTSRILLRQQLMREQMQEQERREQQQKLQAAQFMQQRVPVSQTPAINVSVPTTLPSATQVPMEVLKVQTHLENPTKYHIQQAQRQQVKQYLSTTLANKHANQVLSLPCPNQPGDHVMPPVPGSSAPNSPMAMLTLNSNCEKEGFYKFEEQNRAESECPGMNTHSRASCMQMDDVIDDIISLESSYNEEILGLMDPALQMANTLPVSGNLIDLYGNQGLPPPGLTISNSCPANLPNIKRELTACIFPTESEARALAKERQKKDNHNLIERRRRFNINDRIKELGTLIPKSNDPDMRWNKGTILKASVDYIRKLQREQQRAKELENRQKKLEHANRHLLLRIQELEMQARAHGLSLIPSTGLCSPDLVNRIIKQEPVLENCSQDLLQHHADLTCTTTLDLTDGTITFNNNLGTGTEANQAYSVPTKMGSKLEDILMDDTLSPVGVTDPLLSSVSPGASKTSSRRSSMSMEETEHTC
GPR151 ag – activates the human receptor GPR151 | AID 1508602 | hit rate 1% among 650,000 | activation, % at 11.2 µM | Q8TDV0 | PathHunter beta-arrestin GPR151 cells, luminescence; in the data active = activation above about 4.9%;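 note: 0% = median of compound wells and 100% = cells with positive control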
TEAD-YAP block – TEAD-YAP interaction inhibition | HEK-TIYL cells, TEAD-Gal4/YAP UAS-luciferase luminescence | hit rate 1.4% among 640,000 | inhibition, % at 9.12 µM | AID 1259422; in the data active = inhibition above about 32%;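 note: 0% = median of test compound wells and 100% = reference inhibitor wells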
FBW7 activator – activators of human E3 ligase FBW7; normalized activity (activation), % at 26.1 µM; Q969H0; AlphaScreen FBW7–phospho-cyclin E peptide binding, activator screen; hit rate 0.13% among 650,000; AID 1259310; in the data active = normalized activity above about 1.9%;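 note: purified mutant Fbw7 with reduced substrate affinity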
Starred values were filed as active, the others as inactive; . = no result given; ! = repeats disagree.

SMILES	MITF inh	GPR151 ag	TEAD-YAP block	FBW7 activator
CCCOc1cccc(C(=O)Nc2ccc(O)cc2C(=O)O)c1	9.9	-1.1	15.6	0.5
CCCNc1nc(Nc2cnccn2)nc2c1ncn2C(C)C	5.4	2.8	46.3*	-0.2
Oc1c(C(Nc2nccs2)c2ccco2)ccc2cccnc12 (configuration not stated)	20.1	1.4	5.8	-0.3
Fc1ccc(CNc2ncnc3ccccc23)cc1	-4.5	0.9	54.6*	-0.2
CCOc1ccc(N2C(=O)CSC2c2ccc(Br)s2)cc1 (configuration not stated)	8.7	0.7	-15.0	-0.1
CCOC(=O)C1=CN(C(C)C)C=C(C(=O)OCC)C1c1ccccc1Br	-6.1	-0.1	-3.5	2.0*
O=C(N/N=C/c1ccco1)c1cc(Cl)ccc1O	1.8	-0.9	-16.3	0.0
COc1ccc(N(CC(=O)NC2CCCC2)S(C)(=O)=O)c(OC)c1	-12.0	-1.1	5.3	-0.5
COCCCNC(=O)c1cnn(-c2nccc(-c3ccc(OC)c(F)c3)n2)c1C1CC1	13.1	-1.2	48.5*	0.2
COc1cc(NC(=O)c2cccc(-c3cccc(C(C)=O)c3)n2)cc(OC)c1OC	-2.7	2.1	36.2*	-0.2
O=C(NN=C1CCCCC1)c1n[nH]c2c1CCC2	17.8	-0.6	56.6*	0.3
Cc1ccc(C(=O)Nc2cnn(-c3ccc(C(=O)NCCc4cnccn4)cc3)c2)c(C)c1	20.7	0.6	10.2	0.2
CCOC(=O)c1[nH]c(C)c(C(=O)Nc2cccc(F)c2)c1C	7.6	0.4	42.6*	0.6
O=C(c1cccc(Nc2nccc(-c3ccc4nc(C5CC5)[nH]c(=O)c4c3)n2)c1)N1CCCC1	21.2	-2.8	-20.8	0.7
Oc1c(C(c2ccccn2)N2CCN(c3ccccn3)CC2)ccc2cccnc12 (configuration not stated)	82.8*	-1.3	-3.9	-2.0
Cc1ccc(-c2c[n+]3ccccc3n2-c2ccccc2)cc1	-8.8	0.5	80.1*	-0.1
CC(=O)O[C@@]12C[C@@H](C)[C@@]3(O)[C@@H](C=C(CO)C[C@]4(O)C(=O)C(C)=C[C@@H]34)[C@@H]1C2(C)C	-16.5	-0.1	.	.
Cn1/c(=N\N=C/c2ccc(O)cc2)sc2ccccc21	9.5	1.5	-21.9	1.9*
COc1ccc(-c2noc(CNC(=O)c3ccc(C)c(Cl)c3)n2)cc1	5.5	-0.4	-3.8	0.0
CCC(CC)C(=O)N1c2ccccc2C(=C2SC(C(=O)OC)=C(C(=O)OC)S2)C(=S)C1(C)C	54.5*	1.1	3.6	0.4
Clc1ccc2nc(CN3CCC(Oc4cccnc4)CC3)nc(N3CCOCC3)c2c1	0.5	1.2	-8.7	0.0
CNS(=O)(=O)c1ccccc1Nc1cc(Nc2ccccc2S(=O)(=O)NC)c(C(F)(F)F)cn1	20.9	2.1	0.9	0.2
CS(=O)(=O)Nc1cccc(-c2cnc3c(Nc4ccc5[nH]ccc5c4)nccn23)c1	17.6	-1.2	90.0*	0.0
CCCCOc1ccc(C(=O)Nc2cc(-c3nc4ccccc4s3)ccc2C)cc1	0.7	0.2	1.3	-0.1
O=C(CSc1nc2ccc(NC(=O)c3ccccc3Cl)cc2s1)Nc1ccccc1	-2.2	-0.2	-40.9	-0.2
SMILES	MITF inh	GPR151 ag	TEAD-YAP block	FBW7 activator
Cc1ncn(-c2ccc(Nc3ncc(Cl)c(Nc4ccccc4-c4ncn(C)n4)n3)cc2)n1	-2.7	0.3	1.4	0.0
COC(=O)C(CCCCNC(=O)c1ccccc1)NC(=O)c1ccccc1 (configuration not stated)	6.4	-0.4	3.0	-0.1
CCc1ccccc1NC(=O)c1ccc(NCc2ccc(C)cc2)c([N+](=O)[O-])c1	0.8	3.6	56.8*	-0.2
CCn1c2ccccc2c2cc(/C=C(\C#N)c3nn(CCO)c(N)c3C#N)ccc21	-0.3	-0.1	48.5*	-0.2
OCc1ccc(-c2ncn(-c3ccc(Nc4nccc(-c5cc(F)cc(N6CCOCC6)c5)n4)cc3)n2)nc1	-0.8	0.2	82.5*	-0.1
O=C(Nc1onc2c1CCCC2)c1ccc(F)cc1	-5.9	-6.3	-1.4	-0.1
O=C1C(Cl)=C(N2CCCCC2)C(=O)C(Cl)=C1/C=C/N1CCCCC1	86.2*	1.0	4.1	-0.5
Oc1c(C(c2ccccn2)N2CCCC2)ccc2cccnc12 (configuration not stated)	106.5*	1.6	66.6*	-0.2
O=C(CSc1nc2c(c(=O)[nH]1)CCC2)N1CCc2ccccc21	0.5	-0.4	-0.9	0.0
c1csc(CNc2ncnc3nc[nH]c23)c1	0.3	1.5	5.5	0.0
COC(=O)c1cnc(Nc2cc([N+](=O)[O-])ccc2OC)c2ccccc12	0.8	-0.6	7.1	0.1
O=C(CSc1nnc(-c2cccc([N+](=O)[O-])c2)n1-c1ccccc1)Nc1nccs1	-8.0	0.2	44.4*	-0.1
CCOC(=O)c1ccc(CN(Cc2ccc(C)cc2)S(=O)(=O)c2ccc(Cl)cc2)cc1	2.1	-1.4	-0.6	-0.2
Cc1nc(C#N)c(N/N=C/C=C/c2ccccc2)o1	9.9	-2.1	-65.5	-0.1
O=C(CS(=O)CC(=O)Nc1ccc(F)cc1)NCC1OCCc2ccccc21 (configuration not stated)	1.7	0.8	7.2	0.2
CCOc1ccccc1NC(=O)CSc1nc2ccc(OC)cc2cc1C#N	-5.3	0.2	48.1*	-0.1
Cc1ccc(C(=O)Nc2cc3ccccc3oc2=O)cc1	8.1	-2.3	86.5*	0.0
COC(=O)COc1ccc(NC(=O)c2ccc(C(C)(C)C)cc2)cc1	-22.1	-0.9	43.5*	-0.2
COc1ccc(-c2cccc(C(=O)NCCCN3CCCC3=O)c2)cc1	-10.1	2.0	-10.1	-0.1
Cc1ccc(NC(=O)CCN2CCC(C)CC2)cc1	12.0	-0.6	9.9	2.3*
O=c1c(-c2ccccn2)coc2cc(O)cc(O)c12	7.4	-3.2	-1.7	-0.1
CC(C)(C)c1ccc(C2CC(=O)C=C(O)C2)cc1 (configuration not stated)	17.8	0.9	53.6*	0.9
O=C(Nc1ccc2c(c1)Cc1ccccc1-2)c1cc(Br)ccc1Cl	13.8	0.8	49.9*	-0.3
COc1cccc(/C=c2/sc3nc4ccccc4n3c2=O)c1	-1.4	-0.6	49.6*	0.0
Cc1ccc(C(=O)Oc2ccc(-c3nc4ccc(C)cc4s3)cc2)cc1	-5.1	-1.0	38.6*	0.0
c1ccc(-n2cnc3c(NCc4nc5ccccc5[nH]4)nc(Nc4ccncn4)nc32)cc1	8.2	-1.2	35.4*	0.3
CCCCOc1ccc(-c2cnc(S(C)(=O)=O)nc2)cc1	-0.2	2.3	46.1*	0.0
Cc1cc(C(F)(F)F)c(C#N)c(SCC(=O)Nc2ccc(F)cc2)n1	4.3	-0.1	-12.3	0.0
Cc1ccc2nc(-c3ccccc3)c(N)n2c1	-1.3	-10.1	68.5*	-0.1

Compound activity: PubChem, The Scripps Research Institute Molecular Screening Center
